Source: PubChem BioAssay (Tox21)
Results filed as inconclusive are left out. Where a call stands in place of a potency, no number is given. A number with no mark means an inactive call. Active and inactive are the calls of the source. Calls follow the shape of the full dose curve.

Assay: cAMP Responsive Elements (CRE) small molecule agonists, cell-based qHTS assay (AID 1963590)
Details: CRE-bla HEK293T, beta-lactamase FRET ratio, 3 h; series mostly up to 92.4 µM
From the text: U.S. Tox21 Program National Center for Advancing Translational Sciences [NCATS] Division of Preclinical Innovation [DPI] U.S. Environmental Protection Agency [EPA] National Institutes of Environmental Health Sciences [NIEHS] National Toxicology Program [NTP] U.S. Food and Drug Administration [FDA] Tox21 Assay Overview: CREB (cyclic-AMP Responsive Element Binding Protein) is a cellular transcription factor. It binds to certain DNA sequences called cAMP Responsive Elements (CRE) and regulates the transcription of the genes. […] This cell line can be used to find agonists/antagonists of the cyclic AMP signaling pathway. The activation of the report gene under culture conditions can be detected by fluorescence intensity. This cell line has been used to screen the Tox21 10K compound library to identify agonists that induce oxidative stress.
Tox21 Assay Protocol Summary: CRE-bla Hek 293T cells were suspended in assay medium (DMEM containing 10% dialyzed FBS, 0.1 mM NEAA, 1 mM sodium pyruvate and 25 mM HEPES) and dispensed at 2,000 cells/5 uL /well into 1536-well black wall/clear bottom plates using a Multidrop Combi (ThermoFisher Scientific, Waltham, MA) dispenser. After the assay plates were incubated at 37 C/5% CO2 for 18 hrs, 23 nL of compounds dissolved in DMSO, positive controls or DMSO only was transferred to the assay plate by a pintool workstation (Kalypsys, San Diego, CA). After the plates were incubated at 37 C/5% CO2 for 3 hrs, 1 uL of LiveBLAzer B/G FRET substrate (Invitrogen, Carlsbad, CA) was added to each well using Bioraptr Flying Reagent Dispenser (FRD, Aurora Discovery, San Diego, CA). The plates were incubated at room temperature for 2 h.

SMILES	Potency	activation
CCc1cccc2c(CCO)c[nH]c12	inactive	–
NC1=NCC2c3ccccc3Cc3ccccc3N12 (stereo not given)	inactive	–
NCCN1CCOCC1	inactive	–
Nc1c(I)cc(I)c(C(=O)N(CCC(=O)O)c2ccccc2)c1I	inactive	–
CCOC(=O)c1ccc(N(C)C)cc1	inactive	–
Cc1cc([N+](=O)[O-])ccc1N	inactive	–
CC1=NN(c2ccc(S(=O)(=O)O)cc2)C(=O)C1N=Nc1ccccc1 (stereo not given)	inactive	–
CN1C(=O)c2ccccc2C1=O	inactive	–
COP(=O)(O)OP(=O)(O)OC	inactive	–
CC(C)(C)C(=O)c1ccccc1	inactive	–
CC1=CCC(C(C)C)C=C1 (stereo not given)	inactive	–
COC(=O)C1=C(C)NC(C)=C(C(=O)OCCc2ccc(N3CCN(C(c4ccccc4)c4ccccc4)CC3)cc2)C1c1cccc([N+](=O)[O-])c1 (stereo not given)	inactive	–
CCC(Cl)C(Cl)C(Cl)CC(Cl)C(Cl)C(C)Cl (stereo not given)	inactive	–
CC/C=C\CCCCCCCCCCOC(C)=O	inactive	–
CC(C)(C)C1=CC(=O)C=C(C(C)(C)C)C1=O	inactive	–
CN(C)c1ccc(SC#N)cc1	inactive	–
c1ccc2sc(SSc3nc4ccccc4s3)nc2c1	–	-0.0759% [at 19 µM]
Cc1c(NC(=O)c2cccnc2)c(=O)n(-c2ccccc2)n1C	inactive	–
CCC(C)(CCC(C)C)C(=O)[O-].CCC(C)(CCC(C)C)C(=O)[O-].[Zn+2] (stereo not given)	inactive	–
CN(C)CCN(C)CCO	inactive	–

SMILES	Potency	activation
Cc1ccc(O)c2ncccc12	inactive	–
C=C1CC[C@H]2C[C@@H]1C2(C)C	inactive	–
SC1CCCC1	inactive	–
CCOC(=O)Nc1ccc2c(c1)N(C(=O)CCN1CCOCC1)c1ccccc1S2	inactive	–
Cc1cc(C)c(C)c(C)c1	inactive	–
CCCC1CCOC(C)S1 (stereo not given)	inactive	–
CCCCCCCCCCO[C@@H]1O[C@H](CO)[C@@H](O)[C@H](O)[C@H]1O	inactive	–
CCN(CC)CCNC(C(=O)OCCC(C)C)c1ccccc1 (stereo not given)	inactive	–
CN1CC(=O)N2[C@H](c3ccc4c(c3)OCO4)c3[nH]c4ccccc4c3C[C@@H]2C1=O	inactive	–
CCCCCCOc1ccccc1C(N)=O	inactive	–
CCCCCCCCCCCCCCOS(=O)(=O)O	inactive	–
C/C=C/C=C/CO	inactive	–
CC1=CC(=O)/C(=C(/C)O)C(=O)O1	inactive	–
CC1(O)CSC(C)(O)CS1 (stereo not given)	inactive	–
O=C(O)CC(=O)C(=O)O	inactive	–
C=C(C)C1CCC(C)(O)CC1 (stereo not given)	inactive	–
CCCCC(CC)CNC(=O)CC(C)OC(=O)CCC(=O)O (stereo not given)	inactive	–
NC(CCC(=O)O)C(=O)O (stereo not given)	inactive	–
CCCCOc1ccc(N)cc1	inactive	–
c1ccccc1	inactive	–
